Test results: PubChem BioAssay (NCATS)
Records with an inconclusive call do not appear. Unmarked numbers belong to inactive results. Calls of active or inactive are those of the source. Calls follow the shape of the dose curve; as a rule, active = well fitted inhibition curve with a large enough effect; inconclusive = small, poorly fitted or top-dose-only effect; inactive = no such curve, though single readings can be large or run the other way.

Assay: qHTS Screen of the MIPE 4.0 Collection Against Ewings Sarcoma (TC32) (AID 1259256); also: nearly all actives have a fitted effect of over 45% in size;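 as to viability (percent of control): 100% = DMSO-treated cells and 0% = medium-only wells without cells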
Details: TC32 Ewing sarcoma viability, CellTiter-Glo, 48 h; series mostly up to 45.8 µM; viability (percent of control): at the top concentration
Source text: There is a large unmet medical need for treatments for Ewing sarcoma, a pediatric sarcoma. We sought to identify compounds that inhibited Ewing sarcoma cells in vitro with the goal to then test promising drugs in two drug combinations in vitro to look for synergistic drug combinations. Promising combinations would then proceed to additional validation, including in vivo testing.
Using the NCATS developed oncology compound library called the Mechanism of Interrogation Plate (MIPE), four Ewing sarcoma cell lines were evaluated (TC32, TC71, RDES, EW8). Compounds, in a 12-point titration series, were incubated with cells for 48 hours and the read out was cell viability (CellTiter-Glo from Promega). These initial experiments were used to select appropriate concentrations of each single agent for subsequent two-drug matrix combinations such that the concentrations in the matrices would span both activity and non-activity.
Cells, in the log phase of growth, were seeded in 5 uL of RPMI plus 5% FBS, […] L-glutamine, 100 U/ml penicillin and 100 ug/ml streptomycin into 1536-well solid-bottom white tissue culture treated Greiner Bio One Plates (789173-F) using a MultiDrop Combi (Thermofisher Scientific) dispenser and a small sterile cassette. One column was media alone to be used as a :"no cells" control. The plates were then covered with sterilized stainless steel gasketed lids from Kalypsys. After allowing cells to attach for 4 hours, 23 nL of test compound or control (negative control DMSO and positive control 9.2 uM Bortezomib-final) were added from a 1536-well polypropylene compound source plate to each well using a 1536 head pin tool from Kalypsys. Cells were then incubated for 48 hours at 37C, 95% relative humidity and 5% CO2. After 48 hours, plates were removed from the incubator and 3 uL of CellTiter-Glo (Promega) was added using an Aurora Flying Reagent Dispenser Bioraptor. Plates were incubated at room temperature for 10 minutes prior to reading the luminescence on the Viewlux (PerkinElmer). The relative luciferase units are used to calculate the percent activity using the activity of DMSO in the cells and no cells columns for normalization of no inhibition and full inhibition respectively.
Potency is read from the fitted curve at half-maximal effect.

Question: Which “viability (percent of control)” value does the source give for `O=C(C=Cc1c(C(=O)O)[nH]c2cc(Cl)cc(Cl)c12)Nc1ccccc1` here?
Answer: Its value is 122%.

Question: With `CNC(=O)c1c(F)cccc1Nc1nc(Nc2cc3c(cc2OC)CCN3C(=O)CN(C)C)nc2[nH]ccc12` as the compound, how does the Potency read?
Answer: Its Potency is 1320 nM (active).

Question: Which Potency does the source give for `O=C(O)C1(Cc2cccc(Nc3nccs3)n2)CCC(Oc2cccc(Cl)c2F)CC1` (stereo not given) here?
Answer: Its Potency is 372 nM (active).

Question: For `CN1CC[C@@H](c2c(O)cc(O)c3c(=O)cc(-c4ccccc4Cl)oc23)[C@@H](O)C1`, which Potency is on record?
Answer: The Potency was 148 nM (active).

Question: For `Cc1cc(Nc2nc(N[C@@H](C)c3ccc(F)cc3)c(C#N)cc2F)n[nH]1`, which Potency is on record?
Answer: Its Potency is 1320 nM (active).

Question: With `Cc1cc(Nc2ncnc3ccc(-c4ccc(CNCCS(C)(=O)=O)o4)cc23)ccc1Oc1ccn2ncnc2c1` as the compound, how does the Potency read?
Answer: Its Potency is 16600 nM (active).

Question: For `Cc1cc(C(=O)N2CCN(c3cccc(Cl)c3)CC2)n(-c2ccccc2)n1`, which “viability (percent of control)” value is on record?
Answer: The value was 93.1%.

Question: Which Potency does the source give for `CCC[C@H](NC(=O)C(C#N)=Cc1cccc(Br)n1)c1ccccc1` here?
Answer: The Potency was 7430 nM (active).

Question: Which “viability (percent of control)” value does the source give for `COc1ccc(C=Cc2cc(OC)c(OC)c(OC)c2)cc1O` here?
Answer: Its value is 89.7%.

Question: With `Cc1nc(N)ncc1-c1nc(N2CCOCC2)c2sc(C(C)(C)O)cc2n1` as the compound, how does the Potency read?
Answer: The Potency was 2350 nM (active).

Question: With `Cc1ccc(C(N)=O)cc1Nc1nccc(-c2cn(C(C)C)c3cnccc23)n1` as the compound, how does the Potency read?
Answer: The Potency was 16600 nM (active).

Question: With `COC(=O)c1ccc2c(C(=Nc3ccc(N(C)C(=O)CN4CCN(C)CC4)cc3)c3ccccc3)c(O)[nH]c2c1` as the compound, how does the Potency read?
Answer: The Potency was 1480 nM (active).

Question: For `CC(C)C[C@H](NC(=O)CNC(=O)c1cc(Cl)ccc1Cl)B(O)O`, which Potency is on record?
Answer: The Potency was 469 nM (active).

Question: With `COc1cc(OC2CCN(C)CC2)ccc1Nc1ncc2c(n1)n(C1CCCC1)c(=O)n2C` as the compound, how does the Potency read?
Answer: The Potency was 4690 nM (active).

Question: With `Nc1ccccc1NC(=O)c1ccc(CNC(=O)OCc2cccnc2)cc1` as the compound, how does the Potency read?
Answer: The Potency was 1660 nM (active).

Question: For `COc1cc2nccc(Oc3ccc(NC(=O)C4(C(=O)Nc5ccc(F)cc5)CC4)cc3)c2cc1OC`, which Potency is on record?
Answer: The Potency was 1660 nM (active).

Question: For `COC(=O)[C@]12CCC(C)(C)C[C@@H]1[C@@H]1C(=O)C=C3[C@@]4(C)C=C(C#N)C(=O)C(C)(C)[C@@H]4CC[C@@]3(C)[C@]1(C)CC2`, which Potency is on record?
Answer: Its Potency is 118 nM (active).

Question: Which Potency does the source give for `NC(=O)Nc1cc(-c2cccc(F)c2)sc1C(=O)N[C@H]1CCCNC1` here?
Answer: Its Potency is 83.3 nM (active).

Question: Which Potency does the source give for `Nc1ccccc1NC(=O)c1ccc(CNc2nccc(-c3cccnc3)n2)cc1` here?
Answer: The Potency was 935 nM (active).

Question: For `Cc1cc(Nc2cc(CN3CCOCC3)c3nc(C)c(Cc4ccc(Cl)cc4F)n3n2)n[nH]1`, which Potency is on record?
Answer: Its Potency is 3720 nM (active).

Question: Which Potency does the source give for `CC(=O)c1c(C)c2cnc(Nc3ccc(N4CCNCC4)cn3)nc2n(C2CCCC2)c1=O` here?
Answer: Its Potency is 14800 nM (active).

Question: For `O=C(C=Cc1cccc(S(=O)(=O)Nc2ccccc2)c1)NO`, which Potency is on record?
Answer: Its Potency is 1910 nM (active).

Question: For `Cc1cc(Nc2cc(N3CCN(C)CC3)nc(Sc3ccc(NC(=O)C4CC4)cc3)n2)n[nH]1`, which Potency is on record?
Answer: The Potency was 1180 nM (active).

Question: With `Cc1ccc(-c2ncn(-c3ccc(Nc4nccc(-c5cccc(N6CCOCC6)c5)n4)cc3)n2)cn1` as the compound, how does the Potency read?
Answer: The Potency was 52.6 nM (active).

Question: Which Potency does the source give for `COc1cc(C(C)C)c2c(c1)S(=O)(=O)N(COc1cc(=O)n3cccc(OCCN4CCCCC4)c3n1)C2=O` here?
Answer: Its Potency is 20900 nM (active).

Question: With `C1Cc2[nH]nc(-c3nn[nH]n3)c2C1` as the compound, how does the “viability (percent of control)” value read?
Answer: Its value is 118%.

Question: Which “viability (percent of control)” value does the source give for `Cc1cn2cc(C(=O)N(C)CCO)cc(N[C@@H]3CCOc4cccc(C)c43)c2n1` here?
Answer: Its value is 131%.

Question: For `COC(=O)C1=C(C)NC(C)=C(C(=O)OCCN2CCN(C(c3ccccc3)c3ccccc3)CC2)C1c1cccc([N+](=O)[O-])c1` (stereo not given), which “viability (percent of control)” value is on record?
Answer: Its value is 128%.

Question: With `CCNC(=O)Nc1ccc2ncc(Nc3ccc(C)cc3)nc2n1` as the compound, how does the Potency read?
Answer: The Potency was 1320 nM (active).

Question: With `COc1cc2c(Oc3ccc(-c4cnc(Nc5ccc(F)cc5)n(C)c4=O)cc3F)ccnc2cc1OCCCN1CCOCC1` as the compound, how does the Potency read?
Answer: The Potency was 11800 nM (active).

Question: For `CC[C@@H]1C(=O)N(C)c2cnc(Nc3ccc(C(=O)NC4CCN(C)CC4)cc3OC)nc2N1C1CCCC1`, which Potency is on record?
Answer: Its Potency is 46.9 nM (active).

Question: With `O=C(Nc1cn[nH]c1-c1nc2ccc(CN3CCOCC3)cc2[nH]1)NC1CC1` as the compound, how does the Potency read?
Answer: Its Potency is 66.2 nM (active).

Question: For `CC(C)(C)OC(=O)Nc1ccc(-c2cc(C(=O)NCCCCCCC(=O)NO)no2)cc1`, which Potency is on record?
Answer: Its Potency is 1660 nM (active).

Question: For `CNc1nccc(-c2cccnc2Oc2cc(C(=O)Nc3cccc(C(F)(F)F)c3)ccc2C)n1`, which Potency is on record?
Answer: Its Potency is 16600 nM (active).

Question: With `Cn1c(CNc2ccc(C(=N)N)cc2)nc2cc(C(=O)N(CCC(=O)O)c3ccccn3)ccc21` as the compound, how does the “viability (percent of control)” value read?
Answer: The value was 142% [at 23.2 µM].

Question: For `CC(C)(C)c1cc(NC(=O)Nc2ccc(-c3cn4c(n3)sc3cc(OCCN5CCOCC5)ccc34)cc2)no1`, which “viability (percent of control)” value is on record?
Answer: The value was 114%.

Question: For `COc1cccc2nc(-c3cccs3)nc(NN3C(=O)C=C(C)C3=O)c12`, which Potency is on record?
Answer: The Potency was 1870 nM (active).

Question: With `CC(C)(O)CCc1ccc(OCc2cc(-c3cccc(OC(F)F)c3)c3ncccc3c2)cc1` as the compound, how does the “viability (percent of control)” value read?
Answer: Its value is 121%.

Question: Which Potency does the source give for `Cc1nc2cnc3ccc(C#Cc4cccnc4)cc3c2n1-c1ccc(C(C)(C)C#N)cc1` here?
Answer: Its Potency is 105 nM (active).

Question: With `Nc1nc(-c2nn(Cc3ccccc3F)c3ncccc23)nc(N)c1N1CCOCC1` as the compound, how does the “viability (percent of control)” value read?
Answer: The value was 115%.
